Experimental data as given in PubChem BioAssay (NCATS).
Inconclusive results are not listed. Active and inactive are the calls of the source. Unless noted, calls follow the shape of the dose curve; as a rule, active = well fitted inhibition curve with a large enough effect; inconclusive = small, poorly fitted or top-dose-only effect; inactive = flat fitted curve, though single readings scatter. Peptide text beside a SMILES is read from it.

Tests used:
[1] = qHTS drug screen for cell cycle checkpoint inhibitors in PARPi-resistant BRCA-mutant ovarian cancer cell lines. (AID 1963452; calls by dose curve); conditions: PEO1/OlaR viability, CellTiter-Glo luminescence, 96 h, stronger effect = lower value
Summary of the method: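 PEO1, PEO4 and PEO1/OlaR ovarian cancer cells, 600 per well, exposed 96 h at 37C to a dilution series. Viability read by CellTiter-Glo luminescence, normalized to DMSO and empty wells; activity summarized as Z-AUC.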

[2] = qHTS for identification of novel therapeutic agents for treatment of microphthalmiaassociated transcription factor (MiT) renal cell carcinoma (RCC) (AID 1963991; calls by dose curve; also: potency is read from the fitted curve at half-maximal effect;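 as to z-score: curves scaled with 100% = DMSO viability and 0% = empty wells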); conditions: CellTiter-Glo, 48 h; for z-score: stronger effect = lower value
Summary of the method: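 UOK109/UOK124/UOK145 (TFE3 fusions, three partners); 500 cells/well; MIPE v4.0, 1912 cpds, 11 conc.; 48 h, 37 C; CellTiter-Glo, 15 min RT; lum. Norm.: DMSO 100%, empty 0%.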

[3] = qHTS profiling for inhibitors of Plasmodium falciparum proliferation (AID 504749); also: nearly all actives have a fitted effect of over 60% in size; also: potency is read from the fitted curve at half-maximal effect;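 as to activity, negative = inhibition: 0% = DMSO vehicle and full inhibition = artemisinin control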; conditions: P. falciparum in erythrocytes, SYBR Green DNA, 72 h
Summary of the method: (§1)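 Three-day growth assay of blood-stage parasites in erythrocytes (0.3% parasitemia, 2.5% hematocrit) at 37 C, 5% CO2, quantified by SYBR Green DNA staining after overnight detergent lysis.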

[4] = tested on: 3D7; test: as above; conditions: P. falciparum in erythrocytes, SYBR Green DNA, 72 h; series mostly up to 28.7 µM
Summary of the method: as §1

[5] = tested on: 7G8; test: as above; conditions: P. falciparum in erythrocytes, SYBR Green DNA, 72 h; series mostly up to 28.7 µM
Summary of the method: as §1

[6] = tested on: AA1029; test: as above; conditions: P. falciparum in erythrocytes, SYBR Green DNA, 72 h; series mostly up to 28.7 µM
Summary of the method: as §1

[7] = tested on: AS120; test: as above; conditions: P. falciparum in erythrocytes, SYBR Green DNA, 72 h; series mostly up to 28.7 µM
Summary of the method: as §1

[8] = tested on: ATS189; test: as above; conditions: P. falciparum in erythrocytes, SYBR Green DNA, 72 h; series mostly up to 28.7 µM
Summary of the method: as §1

[9] = tested on: ATS95; test: as above; conditions: P. falciparum in erythrocytes, SYBR Green DNA, 72 h; series mostly up to 28.7 µM
Summary of the method: as §1

[10] = tested on: C2A; test: as above; conditions: P. falciparum in erythrocytes, SYBR Green DNA, 72 h; series mostly up to 28.7 µM
Summary of the method: as §1

[11] = tested on: CP185; test: as above; conditions: P. falciparum in erythrocytes, SYBR Green DNA, 72 h; series mostly up to 28.7 µM
Summary of the method: as §1

[12] = tested on: CP191; test: as above; conditions: P. falciparum in erythrocytes, SYBR Green DNA, 72 h; series mostly up to 28.7 µM
Summary of the method: as §1

[13] = tested on: CP192; test: as above; conditions: P. falciparum in erythrocytes, SYBR Green DNA, 72 h; series mostly up to 28.7 µM
Summary of the method: as §1

[14] = tested on: CP194; test: as above; conditions: P. falciparum in erythrocytes, SYBR Green DNA, 72 h; series mostly up to 28.7 µM
Summary of the method: as §1

[15] = tested on: CP201; test: as above; conditions: P. falciparum in erythrocytes, SYBR Green DNA, 72 h; series mostly up to 28.7 µM
Summary of the method: as §1

[16] = tested on: CP203; test: as above; conditions: P. falciparum in erythrocytes, SYBR Green DNA, 72 h; series mostly up to 28.7 µM
Summary of the method: as §1

[17] = tested on: CP211; test: as above; conditions: P. falciparum in erythrocytes, SYBR Green DNA, 72 h; series mostly up to 28.7 µM
Summary of the method: as §1

[18] = tested on: CP215; test: as above; conditions: P. falciparum in erythrocytes, SYBR Green DNA, 72 h; series mostly up to 28.7 µM
Summary of the method: as §1

[19] = tested on: CP217; test: as above; conditions: P. falciparum in erythrocytes, SYBR Green DNA, 72 h; series mostly up to 28.7 µM
Summary of the method: as §1

[20] = measured here: PEO1 parental Z-AUC
[21] = TFE3-RCC UOK109 viability, measured here: UOK109 Z-AUC
[22] = TFE3-RCC viability, measured here: UOK124 Z-AUC
[23] = TFE3-RCC viability, measured here: UOK145 Z-AUC
[24] = at 28.7 µM (top of the series), parasite line A
[25] = at 28.7 µM (top of the series), parasite line B

c1cnc2cc3c(cc2n1)C1CNCC3C1
0.454: z-score [2, 23]
-0.804: Z-AUC [1, 20]
-0.403: Z-AUC ([1]; measured here: PEO4 Z-AUC)
-0.0233: z-score [2, 21]
inactive: Z-AUC [1] -0.725
0.674: z-score [2, 22]

O=C(O)c1cc(=O)c2c(OCC(O)COc3cccc4oc(C(=O)O)cc(=O)c34)cccc2o1
1: Z-AUC ([1]; measured here: PEO4 Z-AUC)
0.209: z-score [2, 21]
0.177: z-score [2, 22]
1.06: Z-AUC [1, 20]
-0.326: z-score [2, 23]
inactive: Z-AUC [1] 1.18 | activity, negative = inhibition [3, 24] 8.12% | activity, negative = inhibition [3, 25] 15.8% | Potency [4] | Potency [5] | Potency [6] | Potency [7] | Potency [8] | Potency [9] | Potency [10] | Potency [11] | Potency [12] | Potency [13] | Potency [14] | Potency [15] | Potency [16] | Potency [17] | Potency [18] | Potency [19]

CC[C@]1(O)C[C@H]2CN(CCc3c([nH]c4ccccc34)[C@@](C(=O)OC)(c3cc4c(cc3OC)N(C=O)[C@H]3[C@@](O)(C(=O)OC)[C@H](OC(C)=O)[C@]5(CC)C=CCN6CC[C@]43[C@@H]65)C2)C1
-0.827: z-score [2, 21]
-1.16: Z-AUC ([1]; measured here: PEO4 Z-AUC)
-1.14: Z-AUC [1, 20]
-0.98: z-score [2, 23]
inactive: Z-AUC [1] -0.637
active: Potency ([2]; TFE3-RCC UOK109 viability, active = Z-AUC below -0.8 in all three lines) 66.2 nM | Potency ([3]; parasite line A) 2240 nM | Potency [5] 141 nM | Potency [6] 2510 nM | Potency [7] 3550 nM | Potency [9] 2510 nM | Potency [10] 2000 nM | Potency [11] 1580 nM | Potency [12] 2240 nM | Potency [14] 1690 nM | Potency [17] 2130 nM | Potency [19] 4470 nM
-2.28: z-score [2, 22]

COc1cc(OC)c(C(=O)CCCN2CCCC2)c(OC)c1
0.362: z-score [2, 22]
1.14: z-score [2, 21]
0.794: Z-AUC ([1]; measured here: PEO4 Z-AUC)
-0.41: z-score [2, 23]
inactive: Z-AUC [1] 1.29 | activity, negative = inhibition ([3]; at 12.8 µM (top of the series), parasite line A) 17.5% | activity, negative = inhibition ([3]; at 12.8 µM (top of the series), parasite line B) 11% | Potency [4] | Potency [5] | Potency [6] | Potency [7] | Potency [8] | Potency [9] | Potency [10] | Potency [11] | Potency [12] | Potency [13] | Potency [14] | Potency [15] | Potency [17] | Potency [18] | Potency [19]
0.91: Z-AUC [1, 20]

COC(=O)[C@H](Cc1ccccc1)NC(=O)[C@@H](N)CC(=O)O (H-Asp-Phe-OMe)
0.437: Z-AUC ([1]; measured here: PEO4 Z-AUC)
0.0667: Z-AUC [1, 20]
0.591: z-score [2, 21]
0.618: z-score [2, 23]
0.672: z-score [2, 22]
inactive: Z-AUC [1] 0.187 | activity, negative = inhibition [3, 24] 5.55% | activity, negative = inhibition [3, 25] 9.71% | Potency [4] | Potency [5] | Potency [6] | Potency [7] | Potency [8] | Potency [9] | Potency [10] | Potency [11] | Potency [12] | Potency [13] | Potency [14] | Potency [15] | Potency [17] | Potency [18] | Potency [19]

CCCCN(CCCC)CCC(O)c1cc2c(Cl)cc(Cl)cc2c2cc(C(F)(F)F)ccc12 (configuration not stated)
-0.882: Z-AUC ([1]; measured here: PEO4 Z-AUC)
0.539: z-score [2, 22]
0.552: z-score [2, 23]
0.318: z-score [2, 21]
active: Potency ([3]; parasite line A) 7.9 nM | Potency ([3]; parasite line B) 5.6 nM | Potency [4] 3.2 nM | Potency [5] 1.1 nM | Potency [6] 6.3 nM | Potency [7] 5.6 nM | Potency [8] 5.6 nM | Potency [9] 7.9 nM | Potency [10] 25.1 nM | Potency [11] 28.2 nM | Potency [12] 12.6 nM | Potency [13] 10.2 nM | Potency [14] 32.2 nM | Potency [15] 51 nM | Potency [17] 64.2 nM | Potency [18] 28.7 nM | Potency [19] 12.6 nM
inactive: Z-AUC [1] -0.995
-1.16: Z-AUC [1, 20]

Nc1ccc(S(N)(=O)=O)cc1
0.709: z-score [2, 22]
0.495: Z-AUC [1, 20]
1.06: z-score [2, 21]
1.29: z-score [2, 23]
inactive: Z-AUC [1] 0.067 | activity, negative = inhibition [3, 24] 13.4% | activity, negative = inhibition [3, 25] 14.6% | Potency [4] | Potency [5] | Potency [6] | Potency [7] | Potency [8] | Potency [9] | Potency [10] | Potency [11] | Potency [12] | Potency [13] | Potency [14] | Potency [15] | Potency [17] | Potency [18] | Potency [19]
0.56: Z-AUC ([1]; measured here: PEO4 Z-AUC)

COc1c2occc2cc2ccc(=O)oc12
1.07: Z-AUC [1, 20]
0.483: z-score [2, 22]
-0.0945: z-score [2, 21]
1.02: Z-AUC ([1]; measured here: PEO4 Z-AUC)
inactive: Z-AUC [1] 0.446
0.177: z-score [2, 23]

COC(=O)C1=C(C)NC(C)=C(C(=O)OCCCN2CCC(c3ccccc3)(c3ccccc3)CC2)C1c1cccc([N+](=O)[O-])c1 (configuration not stated)
0.568: z-score [2, 22]
active: Potency ([3]; parasite line A) 4470 nM | Potency ([3]; parasite line B) 6310 nM | Potency [4] 2820 nM | Potency [5] 2000 nM | Potency [6] 4470 nM | Potency [7] 2820 nM | Potency [8] 4470 nM | Potency [9] 5010 nM | Potency [10] 3980 nM | Potency [11] 7080 nM | Potency [12] 4470 nM | Potency [14] 5360 nM | Potency [15] 9530 nM | Potency [16] 9530 nM | Potency [17] 6010 nM | Potency [18] 6750 nM | Potency [19] 3550 nM
1.29: z-score [2, 21]
0.403: Z-AUC ([1]; measured here: PEO4 Z-AUC)
0.759: z-score [2, 23]
0.68: Z-AUC [1, 20]
inactive: Z-AUC [1] 0.516

Cc1ncc([N+](=O)[O-])n1CC(C)O (configuration not stated)
1.68: z-score [2, 23]
1.06: Z-AUC [1, 20]
1.59: z-score [2, 21]
inactive: Z-AUC [1] 0.202 | activity, negative = inhibition [3, 24] 11.8% | activity, negative = inhibition [3, 25] 17% | Potency [4] | Potency [5] | Potency [6] | Potency [7] | Potency [8] | Potency [9] | Potency [10] | Potency [11] | Potency [12] | Potency [13] | Potency [14] | Potency [15] | Potency [17] | Potency [18] | Potency [19]
0.768: Z-AUC ([1]; measured here: PEO4 Z-AUC)
0.687: z-score [2, 22]
